Data: PubChem BioAssay AID1159580 (chemical genetic matrix, 2015)
Several values for one entry are separate records, joined by “and”; a condition that tells them apart may be missing. Equal entries are not always repeated. In all, about 5,500 compounds went through this assay and about 2,000 (36%) were called active. Roughly 18% stayed inconclusive and do not appear here. No stated cut-off is given here; in the data, active means normalized growth mostly below about 0.91 (no sharp cut-off); inconclusive means no clear call, values can overlap the other calls; inactive means mostly above about 0.92. The list shows a part of the results.

Test: chemical genetic growth profiling, strain panel (AID 1159580);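 further: tested at 20 µM; growth read once vehicle control cultures reached saturation at 30 °C; 1 = growth at the plate median or of vehicle wells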
Conditions: S. cerevisiae deletion strains, growth OD

Measured: normalized growth

CCC[C@@H]1C[C@@H](C(=O)N[C@H]([C@H]2O[C@H](SC)[C@H](O)[C@@H](O)[C@H]2O)[C@H](C)O)N(C)C1
inactive: locus YAL021C, strain ccr4, stronger effect = lower value 0.981 | locus YAL026C, strain drs2, stronger effect = lower value 0.99 | locus YAL030W, strain snc1, stronger effect = lower value 0.984 | locus YBL061C, strain skt5, stronger effect = lower value 0.981 | locus YBR009C, strain hhf1, stronger effect = lower value 1.01 | locus YBR021W, strain FUR4, stronger effect = lower value 1.01 | locus YBR023C, strain chs3, stronger effect = lower value 0.977 | locus YBR171W, strain sec66, stronger effect = lower value 0.962 | locus YBR229C, strain ROT2, stronger effect = lower value 0.991 | locus YBR231C, strain swc5, stronger effect = lower value 0.981 | locus YBR279W, strain paf1, stronger effect = lower value 0.985 | locus YCL011C, strain gbp2, stronger effect = lower value 0.997 | locus YCL016C, strain dcc1, stronger effect = lower value 1.03 | locus YCL029C, strain bik1, stronger effect = lower value 0.996 | locus YCL061C, strain MRC1, stronger effect = lower value 0.969 | locus YCL069W, strain vba3, stronger effect = lower value 0.971 | locus YCR088W, strain abp1, stronger effect = lower value 0.973 | locus YDL005C, strain med2, stronger effect = lower value 0.979 | locus YDL035C, strain GPR1, stronger effect = lower value 1.02 | locus YDL040C, strain nat1, stronger effect = lower value 0.975 | locus YDL074C, strain BRE1, stronger effect = lower value 1.03 | locus YDL101C, strain DUN1, stronger effect = lower value 0.983 | locus YDL134C, strain PPH21, stronger effect = lower value 1 | locus YDL185W, strain tfp1, stronger effect = lower value 0.979 | locus YDL192W, strain arf1, stronger effect = lower value 0.98 | locus YDR001C, strain nth1, stronger effect = lower value 0.958 | locus YDR069C, strain doa4, stronger effect = lower value 0.965 | locus YDR101C, strain arx1, stronger effect = lower value 1.01 | locus YDR137W, strain rgp1, stronger effect = lower value 0.983 | locus YDR150W, strain NUM1, stronger effect = lower value 1 | locus YDR159W, strain sac3, stronger effect = lower value 1.01 | locus YDR162C, strain NBP2, stronger effect = lower value 1.01 | locus YDR195W, strain ref2 0.922 | locus YDR297W, strain sur2, stronger effect = lower value 0.975 | locus YDR318W, strain mcm21, stronger effect = lower value 0.989 | locus YDR334W, strain swr1, stronger effect = lower value 0.929 | locus YDR335W, strain msn5, stronger effect = lower value 0.974 | locus YDR388W, stronger effect = lower value 0.992 | locus YDR392W, strain spt3, stronger effect = lower value 1.04 | locus YDR502C, strain sam2, stronger effect = lower value 0.991 | locus YEL003W, strain gim4, stronger effect = lower value 0.952 | locus YEL037C, strain rad23, stronger effect = lower value 0.983 | locus YEL061C, strain CIN8 (second series), stronger effect = lower value 0.962 | locus YEL061C, strain CIN8, stronger effect = lower value 1.01 | locus YER015W, strain faa2, stronger effect = lower value 1.01 | locus YER016W, strain bim1, stronger effect = lower value 0.987 | locus YER110C, stronger effect = lower value 0.983 | locus YER111C, strain swi4, stronger effect = lower value 0.98 | locus YER155C, strain BEM2 (second series), stronger effect = lower value 0.986 | locus YER155C, strain BEM2, stronger effect = lower value 0.975 | locus YER167W, strain BCK2, stronger effect = lower value 1.02 | locus YFR010W, strain ubp6, stronger effect = lower value 0.974 | locus YGL078C, strain dbp3, stronger effect = lower value 0.981 | locus YGL086W, strain mad1, stronger effect = lower value 1 | locus YGL167C, strain pmr1, stronger effect = lower value 0.959 | locus YGL173C, strain kem1, stronger effect = lower value 0.973 | locus YGL227W, strain vid30, stronger effect = lower value 0.978 | locus YGL240W, strain doc1, stronger effect = lower value 0.958 | locus YGL248W, strain PDE1, stronger effect = lower value 0.986 | locus YGL253W, strain hxk2, stronger effect = lower value 0.992 | locus YGR078C, strain PAC10, stronger effect = lower value 0.993 | locus YGR135W, strain pre9, stronger effect = lower value 0.955 | locus YGR252W, strain gcn5, stronger effect = lower value 0.943 | locus YHR013C, strain ard1, stronger effect = lower value 0.993 | locus YHR027C, strain rpn1, stronger effect = lower value 0.981 | locus YHR030C, strain SLT2, stronger effect = lower value 1.01 | locus YHR079C, strain IRE1 (second series), stronger effect = lower value 0.998 | locus YHR079C, strain IRE1, stronger effect = lower value 1.03 | locus YHR094C, strain hxt1, stronger effect = lower value 0.998 | locus YHR129C, strain ARP1, stronger effect = lower value 0.981 | locus YHR142W, strain chs7, stronger effect = lower value 0.995 | locus YHR200W, strain rpn10, stronger effect = lower value 0.993 | locus YIL066C, strain RNR3, stronger effect = lower value 0.991 | locus YIL073C, strain SPO22, stronger effect = lower value 1 | locus YIL125W, strain kgd1, stronger effect = lower value 0.985 | locus YIR030C, strain dcg1, stronger effect = lower value 0.99 | locus YJL092W, strain hpr5, stronger effect = lower value 0.977 | locus YJL095W, strain BCK1 (second series), stronger effect = lower value 0.978 | locus YJL095W, strain BCK1, stronger effect = lower value 0.98 and 1.02 | locus YJL115W, strain asf1, stronger effect = lower value 0.977 | locus YJL129C, strain trk1, stronger effect = lower value 0.984 | locus YJL134W, strain LCB3, stronger effect = lower value 0.998 | locus YJL154C, strain vps35, stronger effect = lower value 0.969 | locus YJL164C, strain tpk1, stronger effect = lower value 1.01 | locus YJL166W, strain qcr8, stronger effect = lower value 0.934 | locus YJL168C, strain set2, stronger effect = lower value 0.992 | locus YJL187C, strain SWE1 (second series), stronger effect = lower value 0.984 | locus YJR043C, strain POL32, stronger effect = lower value 1.01
